Test results from the supplement of paper PMC4466140.

B1: unnamed (peptide)
chain: VRTRRRPPPPPIPST
B2: unnamed (peptide)
chain: QNTPPLPPKPKSPHL
B3: unnamed (peptide)
chain: QQNRPLPQLPNRNNR

target: AgAbp1; assay: SPOT peptide array binding signal intensity (averaged, normalized) (arbitrary units (background-subtracted, floor 0; scale differs between SH3 domains)); higher = stronger binding of the SH3 domain to the peptide
Method: (§1)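 GST-tagged SH3 domains from S. cerevisiae (Sc), A. gossypii (Ag), C. albicans (Ca) and S. pombe (Sp) were incubated at 10 ug/ml overnight at 4 C on cellulose SPOT membranes carrying 292 synthetic 15-mer peptides mined from the S. cerevisiae proteome (cysteines replaced by serines). Binding was detected with anti-GST antibody, HRP secondary and chemiluminescence, quantified with Genespotter, and reported as normalized spot intensities averaged over biological replicates.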

Binder | SPOT peptide array binding signal intensity
B1 | 28.5
B2 | 29

target: AgBbc1; assay: as above
Method: as §1

Binder | SPOT peptide array binding signal intensity
B1 | 892
B2 | 4.75

target: AgBem1-D1; assay: as above
Method: as §1

Binder | SPOT peptide array binding signal intensity
B1 | 472
B2 | ≤ 0

target: AgBzz1-D1; assay: as above
Method: as §1

Binder | SPOT peptide array binding signal intensity
B1 | 3600
B2 | 30

target: AgBzz1-D2; assay: as above
Method: as §1

Binder | SPOT peptide array binding signal intensity
B1 | 940
B2 | 38

target: AgCyk3; assay: as above
Method: as §1

Binder | SPOT peptide array binding signal intensity
B1 | 2
B2 | ≤ 0

target: AgFus1; assay: as above
Method: as §1

Binder | SPOT peptide array binding signal intensity
B1 | 30
B2 | 17.5

target: AgHof1; assay: as above
Method: as §1

Binder | SPOT peptide array binding signal intensity
B1 | 258
B2 | 777

target: AgHse1; assay: as above
Method: as §1

Binder | SPOT peptide array binding signal intensity
B1 | 29
B2 | 39.5

target: AgLsb1; assay: as above
Method: as §1

Binder | SPOT peptide array binding signal intensity
B1 | 91.8
B2 | 1

target: AgLsb4; assay: as above
Method: as §1

Binder | SPOT peptide array binding signal intensity
B1 | 44.5
B2 | 60.5

target: AgMyo5; assay: as above
Method: as §1

Binder | SPOT peptide array binding signal intensity
B1 | 274
B2 | ≤ 0

target: AgNbp2; assay: as above
Method: as §1

Binder | SPOT peptide array binding signal intensity
B1 | 840
B2 | 6.5

target: AgRvs167; assay: as above
Method: as §1

Binder | SPOT peptide array binding signal intensity
B1 | 5.5
B2 | 1

target: AgSho1; assay: as above
Method: as §1

Binder | SPOT peptide array binding signal intensity
B1 | ≤ 0
B2 | 54

target: AgSla1-D1-D2; assay: as above
Method: as §1

Binder | SPOT peptide array binding signal intensity
B1 | 20
B2 | 2

target: AgSla1-D3; assay: as above
Method: as §1

Binder | SPOT peptide array binding signal intensity
B1 | 346
B2 | 1.5

target: CaAbp1-D1; assay: as above
Method: as §1

Binder | SPOT peptide array binding signal intensity
B1 | 61
B2 | 55

target: CaAbp1-D2; assay: as above
Method: as §1

Binder | SPOT peptide array binding signal intensity
B1 | 55
B2 | 226

target: CaBbc1; assay: as above
Method: as §1

Binder | SPOT peptide array binding signal intensity
B1 | 1060
B2 | 41.5

target: CaBem1-D1; assay: as above
Method: as §1

Binder | SPOT peptide array binding signal intensity
B1 | 165
B2 | ≤ 0

target: CaBzz1-D1; assay: as above
Method: as §1

Binder | SPOT peptide array binding signal intensity
B1 | 6060
B2 | 46.5

target: CaBzz1-D2; assay: as above
Method: as §1

Binder | SPOT peptide array binding signal intensity
B1 | 3990
B2 | 48.2

target: CaCyk3; assay: as above
Method: as §1

Binder | SPOT peptide array binding signal intensity
B1 | 108
B2 | 1

target: CaFus1; assay: as above
Method: as §1

Binder | SPOT peptide array binding signal intensity
B1 | 7.5
B2 | ≤ 0

target: CaHof1; assay: as above
Method: as §1

Binder | SPOT peptide array binding signal intensity
B1 | ≤ 0
B2 | 3

target: CaHse1; assay: as above
Method: as §1

Binder | SPOT peptide array binding signal intensity
B1 | 13.8
B2 | 1110

target: CaLsb1; assay: as above
Method: as §1

Binder | SPOT peptide array binding signal intensity
B1 | ≤ 0
B2 | 0.5

target: CaLsb4; assay: as above
Method: as §1

Binder | SPOT peptide array binding signal intensity
B1 | 176
B2 | 521

target: CaMyo5; assay: as above
Method: as §1

Binder | SPOT peptide array binding signal intensity
B1 | 13
B2 | 4

target: CaNbp2; assay: as above
Method: as §1

Binder | SPOT peptide array binding signal intensity
B1 | 610
B2 | ≤ 0
B3 | 100

target: CaRvs167; assay: as above
Method: as §1

Binder | SPOT peptide array binding signal intensity
B1 | 48.5
B2 | 5.67
B3 | 1040

target: CaRvs167-3; assay: as above
Method: as §1

Binder | SPOT peptide array binding signal intensity
B1 | 2
B2 | 6
B3 | 1.75

target: CaSho1; assay: as above
Method: as §1

Binder | SPOT peptide array binding signal intensity
B1 | 25.5
B2 | 81
B3 | 658

target: CaSla1-D1-D2; assay: as above
Method: as §1

Binder | SPOT peptide array binding signal intensity
B1 | 2380
B2 | ≤ 0
B3 | 738

target: CaSla1-D3; assay: as above
Method: as §1

Binder | SPOT peptide array binding signal intensity
B1 | 296
B2 | 3.5
B3 | 3.25

target: ScAbp1; assay: as above
Method: as §1

Binder | SPOT peptide array binding signal intensity
B1 | 19
B2 | ≤ 0
B3 | 62

target: ScBbc1; assay: as above
Method: as §1

Binder | SPOT peptide array binding signal intensity
B1 | 358
B2 | ≤ 0
B3 | 65

target: ScBem1-D1; assay: as above
Method: as §1

Binder | SPOT peptide array binding signal intensity
B1 | 46
B2 | ≤ 0
B3 | 9

target: ScBzz1-D1; assay: as above
Method: as §1

Binder | SPOT peptide array binding signal intensity
B1 | 1430
B2 | ≤ 0
B3 | 25

target: ScBzz1-D2; assay: as above
Method: as §1

Binder | SPOT peptide array binding signal intensity
B1 | 210
B2 | 4
B3 | 21

target: ScCyk3; assay: as above
Method: as §1

Binder | SPOT peptide array binding signal intensity
B1 | 20.5
B2 | 1
B3 | 4

target: ScFus1; assay: as above
Method: as §1

Binder | SPOT peptide array binding signal intensity
B1 | 10
B2 | 21
B3 | 22

target: ScHof1; assay: as above
Method: as §1

Binder | SPOT peptide array binding signal intensity
B1 | 0.75
B2 | 196
B3 | 70.2

target: ScHse1; assay: as above
Method: as §1

Binder | SPOT peptide array binding signal intensity
B1 | 186
B2 | ≤ 0
B3 | ≤ 0

target: ScLsb1; assay: as above
Method: as §1

Binder | SPOT peptide array binding signal intensity
B1 | 96.8
B2 | 1
B3 | 95

target: ScLsb2; assay: as above
Method: as §1

Binder | SPOT peptide array binding signal intensity
B1 | 144
B2 | 1
B3 | 36.5

target: ScLsb3; assay: as above
Method: as §1

Binder | SPOT peptide array binding signal intensity
B1 | 584
B2 | 4390
B3 | 6550

target: ScLsb4; assay: as above
Method: as §1

Binder | SPOT peptide array binding signal intensity
B1 | 23.5
B2 | 52
B3 | 1180

target: ScMyo3; assay: as above
Method: as §1

Binder | SPOT peptide array binding signal intensity
B1 | 851
B2 | 2
B3 | ≤ 0

target: ScMyo5; assay: as above
Method: as §1

Binder | SPOT peptide array binding signal intensity
B1 | 892
B2 | ≤ 0
B3 | ≤ 0

target: ScNbp2; assay: as above
Method: as §1

Binder | SPOT peptide array binding signal intensity
B1 | 1260
B2 | 7.5
B3 | 23

target: ScPex13; assay: as above
Method: as §1

Binder | SPOT peptide array binding signal intensity
B1 | 269
B2 | 1360
B3 | 1010

target: ScRvs167; assay: as above
Method: as §1

Binder | SPOT peptide array binding signal intensity
B1 | 624
B2 | 57.2
B3 | 1370

target: ScSho1; assay: as above
Method: as §1

Binder | SPOT peptide array binding signal intensity
B1 | 141
B2 | 268
B3 | 6410

target: ScSla1-D1-D2; assay: as above
Method: as §1

Binder | SPOT peptide array binding signal intensity
B1 | 3390
B2 | ≤ 0
B3 | 383

target: ScSla1-D3; assay: as above
Method: as §1

Binder | SPOT peptide array binding signal intensity
B1 | 488
B2 | 4.5
B3 | 2

target: SpAbp1-D1; assay: as above
Method: as §1

Binder | SPOT peptide array binding signal intensity
B1 | 13.5
B2 | ≤ 0
B3 | 17

target: SpBbc1; assay: as above
Method: as §1

Binder | SPOT peptide array binding signal intensity
B1 | 77.2
B2 | ≤ 0
B3 | 28

target: SpBzz1-D1; assay: as above
Method: as §1

Binder | SPOT peptide array binding signal intensity
B1 | 2830
B2 | 302
B3 | 450

target: SpBzz1-D2; assay: as above
Method: as §1

Binder | SPOT peptide array binding signal intensity
B1 | 430
B2 | 2.5
B3 | 1.5

target: SpCyk3; assay: as above
Method: as §1

Binder | SPOT peptide array binding signal intensity
B1 | 2
B2 | ≤ 0
B3 | 123

target: SpHof1; assay: as above
Method: as §1

Binder | SPOT peptide array binding signal intensity
B1 | 248
B2 | ≤ 0
B3 | 1520

target: SpHof1-2; assay: as above
Method: as §1

Binder | SPOT peptide array binding signal intensity
B1 | 73
B2 | 11.2
B3 | 1990

target: SpHof1-3; assay: as above
Method: as §1

Binder | SPOT peptide array binding signal intensity
B1 | 88.2
B2 | 28.8
B3 | 1170

target: SpHse1; assay: as above
Method: as §1

Binder | SPOT peptide array binding signal intensity
B1 | 42.8
B2 | 16
B3 | 14

target: SpLsb1; assay: as above
Method: as §1

Binder | SPOT peptide array binding signal intensity
B1 | 63.5
B2 | 956
B3 | 82.8

target: SpLsb4; assay: as above
Method: as §1

Binder | SPOT peptide array binding signal intensity
B1 | 1370
B2 | 1280
B3 | 6900

target: SpMyo1; assay: as above
Method: as §1

Binder | SPOT peptide array binding signal intensity
B1 | 1460
B2 | 19.5
B3 | 45.8

target: SpNbp2; assay: as above
Method: as §1

Binder | SPOT peptide array binding signal intensity
B1 | ≤ 0
B2 | 42
B3 | 20

target: SpPex13; assay: as above
Method: as §1

Binder | SPOT peptide array binding signal intensity
B1 | 30
B2 | 0.5
B3 | 3.5

target: SpRvs167; assay: as above
Method: as §1

Binder | SPOT peptide array binding signal intensity
B1 | 265
B2 | 1090
B3 | 2080

target: SpSla1-D1-D2; assay: as above
Method: as §1

Binder | SPOT peptide array binding signal intensity
B1 | 520
B2 | ≤ 0
B3 | 333

target: SpSla1-D3; assay: as above
Method: as §1

Binder | SPOT peptide array binding signal intensity
B1 | 1
B2 | 3
B3 | 7
